Assay outcomes (PubChem BioAssay)
This is a sample that favours compounds with a hit; in the whole collection about 1.8% have one here.
TSHR antag – human thyrotropin receptor antagonism. P16473. AID 504810. activity change, negative = inhibition, % at 11.5 µM. 330,000 tested, 0.2% active. TSHR-expressing cells, TSH-stimulated cAMP HTRF, 2 h; stronger effect = lower value;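 active = activity change below a set negative limit, meaning inhibition stronger than a set level, cut at about -70% in these data; inconclusive = activity change between two set negative limits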; also: % is scaled to controls: 0 for no effect and ±100 for the full control effect
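TSHR-expressing cells were treated with compounds, then stimulated with TSH at EC80 (4nM final) for 2 hours at 37 deg C. Cellular cAMP was measured by HTRF competition between lysate cAMP and cAMP-d2 for a cryptate-labelled anti-cAMP antibody.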
GLP-1R inv ag – GLP-1 receptor (human) inverse agonism | P43220 | HEK293 GLP-1R CRE-luciferase, luminescence, 24 h; GLP-1R form is constitutively active | Potency, µM (titrated, usually from 38.3 µM), for inactives: at the top dose activity change, negative = inhibition, most hits filed as inhibitors | 410,000 tested, 1.6% active; also: potency is read from the fitted curve at half-maximal effect; % is scaled to controls: 0 for no effect and ±100 for the full control effect; nearly all actives have a fitted effect of over 55% in size
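qHTS in 1536-well format: reporter HEK293 cells expressing constitutive GLP-1R activity in DMEM + 10% Nu serum, 24 hr with compounds at 37 deg C, luminescence read after 12 min with detection reagent.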
GLP1R ag – GLP-1 receptor (human) agonism; P43220; Potency, µM (titrated, usually from 45.6 µM), for inactives: at the highest dose activation, most hits filed as activators; 380,000 tested, 0.007% active; HEK293 GLP-1R CRE-luciferase, luminescence, 4-6 h; cells express a hypersensitive GLP-1R form; also: potency is read from the fitted curve at half-maximal effect; % of control where 0% means no effect
PTHR1 ag – PTHR1 (human) receptor agonism; Q03431; HEK293 GP2 PTHR1 cells, GloSensor cAMP luminescence, 1 h; Potency, µM (top dose mostly 115 µM), for the others: at the top dose activation, most hits filed as activators; 410,000 tested, 0.075% active; AID 743266; also: potency is read from the fitted curve at half-maximal effect; nearly all actives have a fitted effect of over 55% in size
Target sequence (Q03431 whole entry, looked up): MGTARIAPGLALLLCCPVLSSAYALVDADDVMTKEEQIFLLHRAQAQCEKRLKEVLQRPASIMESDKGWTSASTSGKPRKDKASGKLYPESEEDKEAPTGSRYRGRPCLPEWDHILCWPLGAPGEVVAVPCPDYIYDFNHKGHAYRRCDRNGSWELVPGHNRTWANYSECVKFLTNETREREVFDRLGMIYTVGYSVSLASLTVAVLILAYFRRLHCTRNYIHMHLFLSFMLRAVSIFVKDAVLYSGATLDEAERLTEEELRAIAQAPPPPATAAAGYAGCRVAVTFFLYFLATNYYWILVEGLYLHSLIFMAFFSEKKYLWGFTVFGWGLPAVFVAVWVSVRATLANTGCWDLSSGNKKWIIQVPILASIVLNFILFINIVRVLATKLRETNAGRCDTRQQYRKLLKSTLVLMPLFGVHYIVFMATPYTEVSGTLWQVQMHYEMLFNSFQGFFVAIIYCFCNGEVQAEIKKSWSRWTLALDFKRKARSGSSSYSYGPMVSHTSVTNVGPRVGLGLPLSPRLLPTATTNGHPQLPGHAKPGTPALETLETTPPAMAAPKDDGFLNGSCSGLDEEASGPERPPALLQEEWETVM
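HEK-293-derived GP2 cells expressing PTHR1 and a GloSensor cAMP reporter, 3,000/well, plated overnight, given luciferin plus IBMX (each 0.5 mM as added) for 1 h at 37 °C, then compound for 1 h at 37 °C. Luminescence was read after 15 min at room temperature.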
HEK293 tox – cytotoxicity counter-screen for GLP-1 receptor inverse agonists; HEK293 cAMP-luciferase reporter cells, luminescence, 24 h; Potency, µM (titrated, usually from 38.3 µM), inactives show at the highest dose activity change, negative = inhibition, usual class: inhibitors; 410,000 tested, 0.13% active; AID 624418;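 also: loss of luciferase light is scored as toxicity; potency is read from the fitted curve at half-maximal effect; % is scaled to controls: 0 for no effect and ±100 for the full control effect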
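Seeding density was 200 cells/uL; after overnight-length (12 h) culture, 23 nL compounds went on for 24 h at 37 °C. Readout used a luciferase detection reagent, luminescence taken after 12 min at room temperature.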
Starred values were filed as active, the others as inactive; i = inactive; ? = inconclusive; · = not tested or not shown; [ ] = another dose, or the depositor's remark. Unless noted, calls follow the shape of the dose curve; as a rule, active = well fitted curve in the direction sought with a large enough effect; inconclusive = small, poorly fitted or top-dose-only effect, or another doubt; inactive = no such curve, though single readings can be large; an effect the other way counts as inactive or inconclusive.

SMILES | TSHR antag | GLP-1R inv ag | GLP1R ag | PTHR1 ag | HEK293 tox
CCc1ccc(NC(=O)c2cnn(-c3c(C)cccc3C)c2C2CCN(C(=O)OC(C)(C)C)CC2)cc1 | · | 16% | · | i | 5%
CCOc1cc(-c2ccc(OC(=O)c3ccc(C)cc3)c(OC)c2)cc(=O)c2c(C)oc(C)c12 | · | ? | · | -89% | -8%
CCc1cc2c(COC(=O)c3cccc(NS(C)(=O)=O)c3)cc(=O)oc2cc1O | -22 | 4µM* | 7% | -19% | 180%
Cc1ccc(CNC(=O)c2c3c(nc4ccccc24)C(=O)N(C2CCCCC2)C3)cc1 | · | 11µM* | · | -20% | -5%
CN(Cc1ccc(Cl)c(Cl)c1)C(=O)c1cccc(S(=O)(=O)N2CCN(Cc3ccccc3)CC2)c1 | -32 | 11µM* | 4% | -37% | -5%
CC(=O)N1CCCC1c1nc2ccccc2n1Cc1cccc(C)c1 (centres undefined) | · | -1% | · | i | -1%
CCOc1ccccc1N1CCN(C(=O)CCCN2C(=O)c3cccc4cccc(c34)C2=O)CC1 | -81* | ? | 21% | i | -22%
CCc1ccc(OCCCSc2nc(-c3ccc(C(C)(C)C)cc3)nc3cc(=O)[nH]n23)cc1 | · | 7% | · | -31% | 0%
COc1ccc(CN2COc3ccc4c(-c5ccccc5)cc(=O)oc4c3C2)cc1 | · | 11% | · | -24% | 51%
Cc1cc(C)n(-c2nc3ccccc3nc2Nc2cccc(C(=O)NCCc3ccccc3)c2)n1 | · | 10% | · | ? | 8%
COc1ccc(NC(=O)CN(C)C(=O)/C=C/c2cn(-c3ccccc3)nc2-c2ccc(C)cc2)cc1 | 22 | ? | -19% | i | -4%
Oc1ccccc1Nc1nc(NCc2ccccc2)c2ccccc2n1 | -16 | ? | -1% | -33% | ?
O=C(c1cccs1)c1cn(CCOc2ccc(F)cc2)c2ccccc12 | · | 11µM* | · | -1% | 0%
COC(=O)c1ccc(Cn2c(O)c(N=NC(N)=S)c3ccccc32)o1 | 5 | 10µM* | 10% | ? | ?
COc1ccc(C(=O)c2cnc3ccc(C)cc3c2S(=O)(=O)c2ccccc2)cc1 | · | ? | · | i | ?
Cc1c(Cl)cccc1NC(=O)C(CCS(C)(=O)=O)N1Cc2ccccc2C1=O (centres undefined) | · | 1% | · | i | 2%
Cc1ccc(-n2cc(-c3ccccc3)c3c(NC4CCCC4)ncnc32)cc1 | · | 2.5µM* | · | i | -8%
O=C(/C=C/c1ccc(F)cc1)c1cc(Br)ccc1O | -13 | ? | 4% | -15% | -8%
CCc1ccc(C(=O)Nc2ccc3nc(C)ccc3c2)cc1 | -8 | ? | 24% | -69% | -22%
COC(=O)c1ccccc1C(=O)c1ccc(OCCN2CCCCC2)cc1 | · | · | -3% | · | ·
Cc1ccc(NC(=O)CN2C(=O)CCn3nc(-c4cccn4C)cc32)c(Cl)c1 | · | 4% | · | 7% | 7%
CC(C)C[C@H](NC(=O)c1[nH]cnc1C(=O)N[C@@H](Cc1ccccc1)C(=O)OC(C)(C)C)C(=O)OC(C)(C)C | -18 | 10µM* | 2% | -43% | -25%
C=C(C(=O)c1ccccc1)C(NC(C)(C)C)c1ccccc1 (centres undefined) | · | 5µM* | -23% | -39% | 5µM*
COc1ccc(-c2sc3ccc(OC)cc3c2-c2ccc(OCCN3CCOCC3)cc2)cc1 | 2 | 10µM* | -2% | -2% | 8%
Cc1ccc(S(=O)(=O)c2nc(S(C)(=O)=O)sc2N2CCCCC2C)cc1 (centres undefined) | 30 | 3.5µM* | -3% | -45% | -22%
SMILES | TSHR antag | GLP-1R inv ag | GLP1R ag | PTHR1 ag | HEK293 tox
COc1cccc(C2CC(c3c(-c4ccccc4)c4cc(Cl)ccc4[nH]c3=O)=NN2S(C)(=O)=O)c1OC (centres undefined) | -30 | ? | -18% | i | -4%
COc1cc(Cl)c(C)cc1Nc1c2c(nc3ccccc13)CCC2 | · | 11µM* | · | -1% | ?
O=C(Cc1ccc(Cl)cc1)Nc1ccc(-c2nnc(-c3ccco3)o2)cc1 | -9 | 10µM* | -11% | i | ?
O=C(CSc1nnc(COc2ccc(Cl)cc2)o1)N1c2ccccc2CCc2ccccc21 | 3 | 3.5µM* | -3% | -19%[57.5 µM] | ?
COc1ccc(C(=O)c2c(C)c3ccccc3n2CC(O)CNC(C)C)cc1 (centres undefined) | 28 | 2.2µM* | -2% | ? | 8.9µM*
CN1CCN(c2ccc(NC(=O)CSc3nnnn3-c3ccccc3F)cc2)CC1 | 18 | 2.8µM* | -1% | i | -9%
CCCC(O)(c1ccc(Cl)cc1)C(CN1CCOCC1)c1ccc(Cl)cc1 (centres undefined) | 0 | ? | 5% | -11% | -29%
O=c1c2ccccc2sc2ccc(NCCCN3CCOCC3)cc12 | · | ? | 5% | -7% | 19%
Cc1c(Cl)cccc1Nc1nc(NCCO)c2ccccc2n1 | -1 | 2.5µM* | 10% | -19% | ?
CCCCN(CCCNC(=O)c1ccc2c(c1)NC(=O)CN2C)c1ccccc1 | · | 2.8µM* | -8% | -54% | -1%
C=CCOc1c(Cl)cc(CNc2ccc(N(C)C)cc2)cc1OC | -108* | -3% | -3% | -23%[57.5 µM] | -16%
Cc1cc(C)n(C(C)CC(=O)NCc2ccccc2C)n1 (centres undefined) | · | 3% | · | ? | 2%
COc1cccc2[nH]c3c(N4CCCCC4)ncnc3c12 | · | 8% | 23% | -13% | -22%
Oc1c(N=NC(=S)Nc2ccccc2F)c2ccccc2n1Cc1ccccc1Cl | -5 | -22% | -3% | -12% | 6%
CCN(CC)S(=O)(=O)c1cccc(C(=O)Nc2nc3cc4c(cc3s2)OCCO4)c1 | -78* | 11µM* | -10% | -30%[57.5 µM] | -29%
CN1CCCC1CCNc1ccc2sc3ccccc3c(=O)c2c1 (centres undefined) | · | 14µM* | 6% | -7% | ?
O=C(NCc1ccc(F)cc1)c1ccncc1 | -121* | 10% | 7% | i | 5%
COc1cc(NC(=O)c2ccccc2)c(OC)cc1NC(=O)CN1CCOCC1 | 4 | 25% | 7% | -14%[57.5 µM] | -15%
CCCc1[nH]c2ccc(C(=O)OC)cc2c1CCC | -1 | ? | 9% | i | -8%
CCC(C)N=CC1=C(O)CC(c2ccccc2)CC1=O (centres undefined) | 3 | -13% | -8% | i | 4%
CC(C)C[C@H](NC(=O)c1[nH]cnc1C(=O)N[C@@H](C)c1ccccc1)C(=O)OC(C)(C)C | 2 | 10µM* | 7% | -90% | ?
CC(C)C(=O)NC(=S)Nc1ccc(S(=O)(=O)NC2CCCCC2)cc1 | 31 | 10µM* | 4% | -23% | 1%
CCOc1ccc(C(=O)Oc2c(Sc3ccccc3)c(C)nn2C(C)(C)C)cc1OCC | · | ? | · | -15% | -1%
O=C(/C=C/NNC(=O)c1ccccc1)c1ccccc1 | -7 | ? | -4% | -17%[57.5 µM] | 3.2µM*
COc1cccc(NC(=O)CN(C)C(=O)c2ccc(Cl)c(S(=O)(=O)N3CCCCCC3)c2)c1 | 0 | 8.9µM* | 16% | -30% | -5%
Cc1oc2ncn(C)c(=O)c2c1C(=O)Nc1ccccn1 | · | 0% | 1% | i | -1%
